Measurements: ChEMBL document CHEMBL3988442, “University of Dundee, Small-Polar-MMV Screening Library” (2021)

Target: T1, Arginase-2, mitochondrial (Homo sapiens) (UniProt P78540)
T1 sequence (whole entry): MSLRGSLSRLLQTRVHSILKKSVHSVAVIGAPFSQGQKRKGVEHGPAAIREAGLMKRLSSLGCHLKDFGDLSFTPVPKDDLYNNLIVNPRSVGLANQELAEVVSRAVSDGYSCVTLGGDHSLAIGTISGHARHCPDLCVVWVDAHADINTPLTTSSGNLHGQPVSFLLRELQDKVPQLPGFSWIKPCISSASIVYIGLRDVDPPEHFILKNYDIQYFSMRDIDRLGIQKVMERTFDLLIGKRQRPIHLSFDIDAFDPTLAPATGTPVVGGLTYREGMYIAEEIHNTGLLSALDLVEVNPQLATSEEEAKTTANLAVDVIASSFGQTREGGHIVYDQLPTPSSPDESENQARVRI
Test: in vitro enzyme assay to detect the production of urea directly proportional to the activity of Arginase II
Type: functional
Parameters: scale not given: in the data most compounds retested in dose-response had high values
Conditions: 30 µM

SMILES | Percent Effect
OC(CN(Cc1ccccc1)Cc1cccnc1)c1cccs1 (centres undefined) | -5.95%
CC(C)C(NC(=O)Cn1nc2c(cc1=O)CCCC2)C(=O)O (centres undefined) | 7.03%
c1ccc(OC2COC3(CCN(CC4CC4)CC3)C2)nc1 (centres undefined) | -16.8%
CN1[C@H]2CC[C@@H]1CN(C(=O)CCc1csc(N)n1)CC2 | 3.78%
CN(C)C(=O)[C@@H]1CCO[C@@H]2CCN(CCOCc3ccccc3)C[C@H]21 | 2.7%
Cc1ccc(CCNC(=O)N2CCC(Cc3cnn(C)c3)C2)cn1 (centres undefined) | 7.03%
CCOCCCNC(=O)c1cc(Br)c2c(c1)OCCO2 | 0.54%
Cc1ccc([C@@H]2CN(S(=O)(=O)Cc3ccccc3)C[C@H]2N(C)C)cc1 | 1.62%
CCn1c(NCc2cccnc2)nc2c(C)nn(C)c2c1=O | 3.78%
c1ccc(O[C@H]2CO[C@@]3(CCN(Cc4ccc5c(c4)OCO5)C3)C2)nc1 | 7.03%
CCCn1c(NCCc2ccccc2)nc2c(C)nn(C)c2c1=O | 1.62%
Fc1ccc(CNCc2nnc3n2CC(C(F)(F)F)CC3)cc1 (centres undefined) | -13.5%
Cn1cc(CN2C[C@@H]3COC[C@]3(C(=O)NCCc3ccccc3)C2)cn1 | 12.4%
Cc1noc(C)c1CN1CCC[C@]2(C[C@@H](Oc3ccccn3)CO2)C1 | -26.5%
COc1ccc(NC2CCc3c2[nH]c(=O)n(C2CCCCC2)c3=O)cc1 (centres undefined) | 4.87%
Cc1nc(NCC2CC2)nc2c1COCC21CCN(C(=O)NC(C)C)C1 (centres undefined) | 7.03%
Fc1ccc(CNCc2nnc3n2CC(C(F)(F)F)CC3)c(F)c1 (centres undefined) | 8.11%
COc1ccc(OCC(O)CN2CCN(c3nccs3)CC2)cc1 (centres undefined) | -8.11%
Cn1cc(CN2C[C@@H]3COC[C@]3(C(=O)NCc3cccs3)C2)cn1 | 4.87%
